# Gal4-VP16 FLuc: VP16 counterscreen qHTS for inhibitors of ROR gamma transcriptional activity | Drosophila S2 Gal4-VP16 UAS-luciferase, luminescence, 20 h | Potency, µM (highest dose often 53.6 µM), for the others: top-dose activity, negative = inhibition, hits mostly inhibitors | hit rate 3.5% among 310,000;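 also: Gal4-VP16 expression switched on by copper sulfate through the metallothionein promoter; nearly all actives have a fitted effect of over 50% in size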
# DT40 TDP1 CPT: qHTS for Inhibitors of human tyrosyl-DNA phosphodiesterase 1 (TDP1): qHTS in cells in presence of CPT; chicken DT40 Tdp1-/-;hTDP1 cells + 20 nM CPT, ATP luminescence, 48 h; Potency, µM (top dose mostly 46.2 µM), for inactives: at the top dose activity change, negative = growth inhibition, hits mostly inhibitors; hit rate 12% among 420,000; AID 686979, 2013; also: nearly all actives have a fitted effect of over 55% in size
#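 Chicken DT40 Tdp1-/- cells complemented with human TDP1, 400 cells/well, exposed to compounds plus 20 nM camptothecin for at least 48 h at 37 C; viability read as ATP content by CellTiter-Glo luminescence.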
# TDP1 cell noCPT: qHTS for Inhibitors of human tyrosyl-DNA phosphodiesterase 1 (TDP1): qHTS in cells in absence of CPT. DT40 Tdp1-/- hTDP1 cells, no CPT, ATP luminescence, 48 h. hit rate 15% among 420,000. Potency, µM (series often up to 46.2 µM), for inactives: at the highest dose activity change, negative = growth inhibition, most hits filed as inhibitors; also: nearly all actives have a fitted effect of over 55% in size
#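 Chicken DT40 Tdp1-/- cells complemented with human TDP1, screened without camptothecin (DMSO vehicle only), 400 cells/well. Compounds pin-transferred, cells incubated at 37 °C for at least 48 hr. Growth read as ATP-dependent luminescence (CellTiter-Glo, 30 min at RT).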
# TDP1 block: qHTS Assay for Inhibitors of Tyrosyl-DNA Phosphodiesterase (TDP1); Tyrosyl-DNA phosphodiesterase 1 (Homo sapiens), Q9NUW8; recombinant TDP1, AlphaScreen DNA substrate cleavage; Potency, µM (doses to about 130 µM), for inactives: top-dose activity change, negative = inhibition, usual class: inhibitors; hit rate 0.28% among 350,000; also: nearly all actives have a fitted effect of over 40% in size
# Target sequence (Q9NUW8 whole entry, looked up): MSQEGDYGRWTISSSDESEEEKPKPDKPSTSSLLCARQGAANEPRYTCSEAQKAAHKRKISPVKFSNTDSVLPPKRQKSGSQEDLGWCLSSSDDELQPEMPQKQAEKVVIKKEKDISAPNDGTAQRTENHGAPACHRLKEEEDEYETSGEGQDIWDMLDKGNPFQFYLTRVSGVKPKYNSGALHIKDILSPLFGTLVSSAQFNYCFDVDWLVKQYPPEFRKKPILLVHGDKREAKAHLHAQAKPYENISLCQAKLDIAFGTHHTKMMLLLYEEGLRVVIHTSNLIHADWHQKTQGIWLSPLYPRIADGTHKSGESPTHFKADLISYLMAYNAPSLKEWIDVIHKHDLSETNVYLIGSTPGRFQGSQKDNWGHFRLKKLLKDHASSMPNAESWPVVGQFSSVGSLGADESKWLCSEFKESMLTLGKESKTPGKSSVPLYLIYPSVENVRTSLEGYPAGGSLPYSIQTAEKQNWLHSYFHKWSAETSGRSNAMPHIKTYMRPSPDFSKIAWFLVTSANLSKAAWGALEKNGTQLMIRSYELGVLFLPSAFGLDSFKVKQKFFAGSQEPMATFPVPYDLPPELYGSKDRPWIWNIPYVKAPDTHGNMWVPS
#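 Enzyme-compound mixtures sat 15 min at room temperature, followed by a 5 min reaction with 15 nM final substrate and 10 min with AlphaScreen beads. Recombinant human Tdp1 was used at 1 nM final.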
# RORgamma inh: qHTS for inhibitors of ROR gamma transcriptional activity. Nuclear receptor ROR-gamma (Mus musculus), P51450. Potency, µM (highest dose often 53.6 µM), for the others: at the highest dose activity change, negative = inhibition, usual class: inhibitors. hit rate 5.4% among 310,000. Drosophila S2 Gal4-RORgamma UAS-luciferase reporter, 20 h. AID 2551, 2010; also: nearly all actives have a fitted effect of over 60% in size
#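 Stable Schneider cell line, Gal4 DNA-binding domain fused to ROR gamma, UAS-luciferase. Cmpd 1 hr RT → CuSO4 700 uM final → 20 hr RT → luciferase reagent 10 min → luminescence.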
# Numbers without * were called inactive; u = inconclusive; x = no result shown; [ ] = another dose, or the depositor's remark. Sampled rows, rich in hits. Any-hit rate of the full collection: about 19%. Calls follow the shape of the dose curve; as a rule, active = well fitted curve in the direction sought with a large enough effect; inconclusive = small, poorly fitted or top-dose-only effect, or another doubt; inactive = no such curve, though single readings can be large; an effect the other way counts as inactive or inconclusive. % is scaled to controls: 0 for no effect and ±100 for the full control effect; potency is read from the fitted curve at half-maximal effect.
SMILES,Gal4-VP16 FLuc,DT40 TDP1 CPT,TDP1 cell noCPT,TDP1 block,RORgamma inh
CN(C)/C=C1\Cc2ccccc2C1=O,2.5%,32.6µM*,-94.8%,3.9%,-8.3%
COc1ccc2[nH]c(C(=O)N/N=C/c3ccc(O)cc3O)cc2c1,-8.9%,4.61µM*,3.66µM*,x,u
Cn1c(=O)c2c(nc(Br)n2CC(=O)c2cccs2)n(C)c1=O,9.4%,u,-19.8%,-0.7%,-2.2%
O=C(N/N=C/c1cccs1)C1COc2ccccc2O1 (configuration not stated),u,u,16.4µM*,7.9%,u
CCN(C[C@H]1N[C@@](CC)(C(=O)OC)[C@H]2C(=O)N(Cc3ccccc3)C(=O)[C@@H]12)C(=O)c1ccc(C)cc1,x,u,14.6µM*,0.9%,x
CCCc1cc(=O)oc2cc(C)c(CN3CCCC3)c(O)c12,0.3%,u,16.4µM*,x,11.0%
CC(=O)Nc1cc(-c2ccccc2)nn1Cc1cccc(Cl)c1,x,-17.4%,-26.4%,1.9%,x
COC(=O)[C@@]1(Sc2ccc(C)cc2)CC(=O)N[C@@H]1c1ccc(C(F)(F)F)cc1,x,14.6µM*,20.6µM*,x,x
CC(=O)Nc1ccc(NC(=O)C2CC(=O)Nc3ncnn32)cc1 (configuration not stated),-6.0%,-4.8%,3.3%,x,8.1%
CCC(C)NC(=O)c1cccc(C)c1 (configuration not stated),2.1%,4.0%,1.4%,2.7%,11.1%
COc1ccc(-c2cnnc(N/N=C/c3ccc(O)c(O)c3)n2)cc1,8.91µM*,7.31µM*,9.2µM*,2.3%,u
CC(Nc1ccc(Cl)c(Cl)c1)C(=O)NN (configuration not stated),3.5%,2.5%,-0.5%,x,7.9%
C=CCOC(=O)Nc1nc(CCNC(=O)OC(C)(C)C)c(C(=O)OC)s1,x,-15.3%,-17.3%,x,x
Oc1cccc(C2c3[nH]c4ccccc4c3CCN2Cc2ccc3c(c2)CCO3)c1 (configuration not stated),-8.0%,u,20.6µM*,10.8%,8.7%
CNC(=S)N/N=C(\C)c1ccc(C(C)(C)C)cc1,0.891µM*,-5.9%,-0.8%,2.6%,1.12µM*
C#CCOCCOCCOCCNc1nc(N2CCN(C(=O)CCCCCCCCCCNC(=O)[C@H](CO)n3cc(CCCSC)nn3)CC2)nc(N2CCN(C(=O)CCCCCCCCCCNC(=O)[C@H](CCCN=C(N)N)n3cc(C[C@@H](C)CC)nn3)CC2)n1,x,u,23.1µM*,11.2%,x
OCc1nc2ccccc2n1CCCc1ccccc1,x,16.4µM*,u,x,x
CC1(C)CC2=C(CO1)C(=S)NC(c1ccccc1)N2CC1CCCO1 (configuration not stated),u,-10.8%,u,2.4%,15.8µM*
COc1ccc(C2=C(C)C(=O)N(Cc3ccc(C(=O)Nc4cccc(F)c4)cc3)S2(=O)=O)cc1,x,20.6µM*,23.1µM*,7.1%,x
Cc1cc(C)cc(NS(=O)(=O)c2ccc(NC(=S)NC(=O)c3cccs3)cc2)c1,1µM*,20.6µM*,18.4µM*,0.0%,0.794µM*
Cn1c(Oc2ccc(F)cc2)c(C=O)c2ccccc21,-0.2%,u,u,-3.8%,13.6%
COc1ccc(NC(=O)CCS(=O)(=O)c2cc3c(cc2C)NC(=O)CO3)cc1,-3.3%,-1.8%,-15.6%,x,-15.7%
CC(C)(C)c1ccc(C(=O)NNC(=S)NCc2ccco2)cc1,-24.8%,u,23.1µM*,10.3%,10µM*
C=CCC1(CC=C)CCCN1C(=O)c1cc(COc2cccc(OC)c2)on1,u,u,u,-14.4%,u
Cc1ccc(C(=O)N2CCCCC2)cc1S(=O)(=O)N1CCCCCC1,-9.0%,u,-19.7%,1.1%,0.2%
SMILES,Gal4-VP16 FLuc,DT40 TDP1 CPT,TDP1 cell noCPT,TDP1 block,RORgamma inh
COCOc1cccc(CN2CCC2(C)C(=O)NCCNC(C)=O)c1 (configuration not stated),x,2.1%,24.3%,x,x
O=C(NCc1ccccn1)C1CC(c2ccc(Cl)c(Cl)c2)=NO1 (configuration not stated),0.5%,u,20.6µM*,3.4%,32.3%
Cc1ccccc1OCCNC(=O)c1ccccc1Sc1ccccc1C#N,7.6%,-21.1%,16.4µM*,-1.9%,23.8%
CC(=O)c1sc(N/N=C\c2ccccc2O)nc1C,3.98µM*,1.03µM*,0.92µM*,-8.4%,1.41µM*
CC(=O)c1ccc(N2CCN(C(=S)Nc3ccccc3F)CC2)cc1,-10.7%,u,7.31µM*,0.0%,34.4%
COc1ccc(NC(=O)c2cnc(C)cn2)c2ncccc12,0.562µM*,x,x,4.0%,0.316µM*
Cc1cc(-c2csc(N)n2)c(C)n1CCc1ccccc1,-9.5%,23.1µM*,u,11.9%,-34.0%
CCN(CC)S(=O)(=O)c1ccc(Cl)c(NC(=O)c2cc(Cl)ccc2Cl)c1,-1.7%,u,u,0.0%,-18.6%
O=C(NC1CCCc2ccccc21)c1cnn2c1NC(=C1CC1)C=C2C(F)F (configuration not stated),x,11.2µM*,20µM*,x,x
COc1cc(/C=C(\C#N)C(=O)c2c(C)[nH]c3ccccc23)cc(OC)c1OC,-8.1%,10.7%,u,0.0%,u
CN(C)CC(CCC(CN(C)C)C(=O)c1ccccc1)C(=O)c1ccccc1 (configuration not stated),10µM*,1.46µM*,1.64µM*,2.7%,7.08µM*
O=C(CCNS(=O)(=O)c1ccccc1)NCCCSc1ccccc1,2.0%,7.31µM*,18.4µM*,3.6%,7.9%
COc1ccccc1N1CCN(C(=O)c2cnn(C(C)(C)C)c2C2CCN(C(=O)OC(C)(C)C)CC2)CC1,x,16.4µM*,-84.6%,3.2%,x
Cn1c(=O)c2c(nc(SCCOc3ccc4ccc(=O)oc4c3)n2C)n(C)c1=O,-5.6%,x,x,0.0%,-2.1%
COc1ccccc1N1CCN(C(=O)CSc2nc3ccccc3nc2Cc2ccc(F)cc2)CC1,x,u,u,2.7%,x
O=C(N=C1SC2CS(=O)(=O)CC2N1Cc1ccccc1)C1CCCO1 (configuration not stated),0.9%,-13.4%,1.8%,2.9%,2.2%
COc1ccc(N2CCN(Cc3cc4c(cc3O)CCC4)CC2)cc1,-0.5%,25.9µM*,20.6µM*,10.7%,5.2%
COC(=O)/C(=N\Nc1ccccc1)Sc1nnc(-c2ccc(OC)cc2)n1C,u,1.6%,-1.7%,2.7%,u
COc1ccccc1-c1nnc2sc(COc3ccccc3)nn12,-0.1%,-17.8%,-26.5%,7.0%,-7.4%[10 µM]
S=c1[nH]nc(-c2cc(-c3ccccc3)n[nH]2)n1/N=C/c1c(Cl)cccc1Cl,-9.6%,-9.8%,u,x,u
COc1cc(C#N)ccc1OCC(=O)c1ccc2c(c1)OCCO2,4.5%,u,-9.0%,3.2%,12.2%
C/C(=N\Nc1nc(N)cc(Cl)n1)c1ccc(F)cc1,u,0.6%,0.6%,7.2%,-39.7%
COc1ccc2c(c1)Cc1sc(NC(=O)c3cccnc3)nc1-2,u,u,20.6µM*,2.5%,u
CC(=O)c1ccc(N2CCN(C(=S)Nc3ccc(Cl)c(Cl)c3)CC2)cc1,-4.5%,u,-26.7%,0.0%,-44.6%
